Source: PubChem BioAssay
An excerpt weighted towards active compounds, which were near 22% of everything screened.
CYP2C9 activ = increases human cytochrome P450 2C9 activity; recombinant CYP2C9, luciferin-H conversion, luminescence; hits give high values; factor 1 = untreated enzyme, 0 = blocked; activation factor at 5 µM; 96,000 tested, 1.4% active;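 active = activation factor of 2 or more for CYP2C9 at a 5 µM dose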;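 note: 0 = sulfaphenazole-blocked wells and 1 = vehicle-only wells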
CYP2C19 inh = human CYP2C19 inhibition. P33261. CYP2C19 Supersomes, luciferin-H EGE luminescence, 30 min. inhibition, % at 5 µM. 96,000 tested, 21% active;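 active = CYP2C19 inhibition above a set limit at 5 µM in the primary screen, cut at about 50% in these data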;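 note: plate controls were negative control wells for no effect and 2.5 mM tranylcypromine positive control for full effect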
Target sequence (P33261 whole entry, looked up): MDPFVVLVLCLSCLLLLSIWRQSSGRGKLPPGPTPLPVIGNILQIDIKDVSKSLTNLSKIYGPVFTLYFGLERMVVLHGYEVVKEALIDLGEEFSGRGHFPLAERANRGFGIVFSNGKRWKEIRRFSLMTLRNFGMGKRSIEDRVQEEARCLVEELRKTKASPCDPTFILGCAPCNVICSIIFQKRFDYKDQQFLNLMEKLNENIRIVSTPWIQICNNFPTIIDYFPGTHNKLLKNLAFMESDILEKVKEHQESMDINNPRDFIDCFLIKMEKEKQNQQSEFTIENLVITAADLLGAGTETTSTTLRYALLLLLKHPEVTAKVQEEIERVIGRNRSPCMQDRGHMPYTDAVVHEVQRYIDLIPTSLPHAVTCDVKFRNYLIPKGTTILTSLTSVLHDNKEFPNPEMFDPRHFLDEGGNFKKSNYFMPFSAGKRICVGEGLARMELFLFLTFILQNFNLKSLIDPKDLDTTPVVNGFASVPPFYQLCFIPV
CYP2C19 activ = increases human CYP2C19 enzyme activity. recombinant CYP2C19, luciferin-H EGE luminescence; hits give high values; 0 = fully inhibited enzyme, 1 = untreated enzyme. activation factor at 5 µM. 96,000 tested, under 10 active. AID 1025;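 active = activation factor of at least 2 at 5 µM in the primary screen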;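 note: 0 = wells with 2.5 mM tranylcypromine and 1 = vehicle-only wells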
CYP2C9 inh = blocks human cytochrome P450 2C9 | P11712 | CYP2C9 Supersomes, luciferin-H conversion, luminescence | inhibition, % at 5 µM | 96,000 tested, 20% active | AID 777;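 active = blocking of liver enzyme CYP2C9 beyond about 50% at 5 µM, limit read from the data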
Measles CPE = protection of cells from measles virus; Measles virus-infected cells, CPE protection, absorbance; protection (pct of control), % at 4 µM; 140,000 tested, 1.5% active; AID 841; in the data active = protection mostly above about 24%, no sharp cut-off; inactive = mostly below about 26%
* marks the source's active call; other numbers are inactive results; . = not tested or not shown.

SMILES | CYP2C9 activ | CYP2C19 inh | CYP2C19 activ | CYP2C9 inh | Measles CPE
CCOC(=O)c1nnn(-c2nonc2N)c1CSc1ccccn1 | 0.4 | 20 | 0.8 | 56* | 32
Cn1c(SCC#N)nnc1-c1ccc2c(c1)OCO2 | . | . | . | . | 6
Brc1ccc(C2Nc3cccc4cccc(c34)N2)o1 | 0.8 | 71* | 0.3 | 20 | 1
O=[N+]([O-])c1cc(Br)c(O)c(/C=N/Nc2nnnn2-c2cccc3ccccc23)c1 | 0 | 91* | 0.1 | 100* | 16
CCC(=O)NCCn1c(C)cc2ccccc21 | 0.9 | 30 | 0.7 | 5 | 14
CC(=O)C1=C(C)NC(SCC(=O)c2cc(Cl)ccc2Cl)=C(C#N)C1c1ccco1 (stereo unspecified) | 0 | 100* | 0 | 100* | .
O=C(c1ccc(S(=O)(=O)N2CCCC2)cc1)N1CCCc2ccccc21 | 0.1 | 97* | 0 | 88* | 36*
COC(C(=O)Nc1ccc(F)cc1F)c1ccccc1 (stereo unspecified) | 1 | 21 | 0.8 | -2 | 9
COc1cccc(NC(=O)CSc2nc3c(c(-c4ccco4)c2C#N)CCCC3)c1 | 0.5 | 12 | 0.9 | 53* | 6
Cc1ccc(-n2cccc2/C=N/n2cnnc2)cc1Cl | 0.9 | 41 | 0.6 | 13 | 7
COc1ccc(NCc2nnc(SCC(=O)NCc3ccco3)n2-c2ccccc2OC)cc1 | . | . | . | . | 15
CC(=O)Nc1ccc(NC(=O)c2ccco2)cc1 | 1.1 | 0 | 1 | -8 | 1
COc1ccc(C(=O)Nc2cc(Cl)cc(Cl)c2)c(OC)n1 | 1.1 | -4 | 1 | -11 | 10
CC1CN(CCc2ccccc2)c2nc3c(c(=O)[nH]c(=O)n3C)n2C1 (stereo unspecified) | 0.4 | 74* | 0.3 | 57* | 3
CCOCCc1nnc(NC(=O)CSc2ccccc2)s1 | 0.9 | 19 | 0.8 | 15 | 7
CC(C)(C)OC(=O)N/N=C/c1c[nH]c2ccccc12 | . | . | . | . | 1
CSc1cccc(NS(=O)(=O)c2cccc3nsnc23)c1 | 0.4 | 58* | 0.4 | 64* | 15
O=c1c2[nH]c3ccc(Br)cc3c2ncn1CCCn1ccnc1 | 0.1 | 82* | 0.2 | 89* | 27
C/C(=N/NS(=O)(=O)c1ccc(Cl)cc1)c1cccc(O)c1 | 0.8 | 22 | 0.8 | 23 | 1
COc1ccc(C(C)=O)cc1CN1CCCCC1 | . | . | . | . | 3
CC(=O)c1c(N=CN(C)C)nc(C)nc1-c1ccccc1 | 1.1 | -5 | 1 | -8 | 6
Cc1cc(Cl)c(S(=O)(=O)N/N=C/c2ccc3c(c2)OCO3)c(Cl)c1 | 0 | 39 | 0.6 | 96* | 4
CCOC(=O)Cn1c(=O)oc2cc(S(=O)(=O)NCCC(C)C)ccc21 | 0.2 | 47 | 0.5 | 80* | 37
CC(C)(C#N)Nc1ccccc1 | 1 | 8 | 0.9 | 2 | 5
CCc1n[nH]c(=S)n1/N=C/c1ccc2c(c1)OCO2 | 0.9 | 0 | 1 | 5 | 42*
SMILES | CYP2C9 activ | CYP2C19 inh | CYP2C19 activ | CYP2C9 inh | Measles CPE
Cc1ccccc1N(C(=O)Cc1c[nH]c2ccccc12)C(C(=O)NC1CCCCC1)c1ccco1 (stereo unspecified) | . | . | . | . | 9
O=C(c1ccco1)n1nc(-c2ccccc2)nc1SCc1ccccc1 | 0.8 | -27 | 1.3 | 22 | 6
O=C(Cn1cnc2ccccc2c1=O)N1CCOCC1 | 0.9 | 0 | 1 | 14 | 5
c1ccc2sc(SCc3ccc(-c4nnco4)cc3)nc2c1 | 0.8 | 79* | 0.2 | 15 | 13
CCc1nnc(NC(=O)CSc2nnnn2C)s1 | . | . | . | . | 23
CSC(=S)N(C)C1CCS(=O)(=O)C1 (stereo unspecified) | . | . | . | . | 7
COC(=O)c1ccc(Cn2cc(Cl)cn2)cc1 | 0.5 | 99* | 0 | 53* | 6
COC(=O)c1c(C#N)c(N)nc2c1CCC2 | 1.1 | 4 | 1 | -6 | 8
CS(=O)(=O)N(Cc1ccc(Cl)cc1)c1ccc(C(=O)Nc2cccnc2)cc1 | 0.2 | 95* | 0 | 84* | 13
Cc1ccc(CNC(=O)C2CCCN(S(=O)(=O)c3c(C)n[nH]c3C)C2)cc1 (stereo unspecified) | 0.8 | 71* | 0.3 | 15 | 4
O=c1c2ccccc2nc2ccc(N3CCOCC3)nn12 | 1 | 6 | 0.9 | -1 | 12
CCN1CCN(Cc2nc3c(c(=O)n(C)c(=O)n3C)n2C(C)C(C)=O)CC1 (stereo unspecified) | 0.7 | 68* | 0.3 | 32 | 4
CCN1CCN(C(=O)CCCCCn2c(=O)[nH]c3cc(C(=O)OC)ccc3c2=O)CC1 | 1 | 5 | 1 | -3 | 21
N#Cc1nc(COc2ccc(Cl)cc2)oc1NCc1ccc2c(c1)OCO2 | 0.2 | 65* | 0.3 | 84* | 21
